In the supplement of paper PMC11732987, “Enantioselective OTUD7B fragment discovery through chemoproteomics screening and high-throughput optimisation” (Communications Chemistry, 2025):

Tests used:
Test in all cases: log2 ratio of Biotin-Ahx-Ub-VS probe labelling (fragment/DMSO); higher = less target engagement (more negative = stronger competition), active = hit call of the paper (q ≤ 0.05, log2 ratio ≤ -1)
Settings in all cases: compound concentration: 200 uM; treatment time: 3 h
USP34 = USP34 (UniProt Q70CQ2)
USP34, sequence (Q70CQ2 whole entry, the tested form may be a part): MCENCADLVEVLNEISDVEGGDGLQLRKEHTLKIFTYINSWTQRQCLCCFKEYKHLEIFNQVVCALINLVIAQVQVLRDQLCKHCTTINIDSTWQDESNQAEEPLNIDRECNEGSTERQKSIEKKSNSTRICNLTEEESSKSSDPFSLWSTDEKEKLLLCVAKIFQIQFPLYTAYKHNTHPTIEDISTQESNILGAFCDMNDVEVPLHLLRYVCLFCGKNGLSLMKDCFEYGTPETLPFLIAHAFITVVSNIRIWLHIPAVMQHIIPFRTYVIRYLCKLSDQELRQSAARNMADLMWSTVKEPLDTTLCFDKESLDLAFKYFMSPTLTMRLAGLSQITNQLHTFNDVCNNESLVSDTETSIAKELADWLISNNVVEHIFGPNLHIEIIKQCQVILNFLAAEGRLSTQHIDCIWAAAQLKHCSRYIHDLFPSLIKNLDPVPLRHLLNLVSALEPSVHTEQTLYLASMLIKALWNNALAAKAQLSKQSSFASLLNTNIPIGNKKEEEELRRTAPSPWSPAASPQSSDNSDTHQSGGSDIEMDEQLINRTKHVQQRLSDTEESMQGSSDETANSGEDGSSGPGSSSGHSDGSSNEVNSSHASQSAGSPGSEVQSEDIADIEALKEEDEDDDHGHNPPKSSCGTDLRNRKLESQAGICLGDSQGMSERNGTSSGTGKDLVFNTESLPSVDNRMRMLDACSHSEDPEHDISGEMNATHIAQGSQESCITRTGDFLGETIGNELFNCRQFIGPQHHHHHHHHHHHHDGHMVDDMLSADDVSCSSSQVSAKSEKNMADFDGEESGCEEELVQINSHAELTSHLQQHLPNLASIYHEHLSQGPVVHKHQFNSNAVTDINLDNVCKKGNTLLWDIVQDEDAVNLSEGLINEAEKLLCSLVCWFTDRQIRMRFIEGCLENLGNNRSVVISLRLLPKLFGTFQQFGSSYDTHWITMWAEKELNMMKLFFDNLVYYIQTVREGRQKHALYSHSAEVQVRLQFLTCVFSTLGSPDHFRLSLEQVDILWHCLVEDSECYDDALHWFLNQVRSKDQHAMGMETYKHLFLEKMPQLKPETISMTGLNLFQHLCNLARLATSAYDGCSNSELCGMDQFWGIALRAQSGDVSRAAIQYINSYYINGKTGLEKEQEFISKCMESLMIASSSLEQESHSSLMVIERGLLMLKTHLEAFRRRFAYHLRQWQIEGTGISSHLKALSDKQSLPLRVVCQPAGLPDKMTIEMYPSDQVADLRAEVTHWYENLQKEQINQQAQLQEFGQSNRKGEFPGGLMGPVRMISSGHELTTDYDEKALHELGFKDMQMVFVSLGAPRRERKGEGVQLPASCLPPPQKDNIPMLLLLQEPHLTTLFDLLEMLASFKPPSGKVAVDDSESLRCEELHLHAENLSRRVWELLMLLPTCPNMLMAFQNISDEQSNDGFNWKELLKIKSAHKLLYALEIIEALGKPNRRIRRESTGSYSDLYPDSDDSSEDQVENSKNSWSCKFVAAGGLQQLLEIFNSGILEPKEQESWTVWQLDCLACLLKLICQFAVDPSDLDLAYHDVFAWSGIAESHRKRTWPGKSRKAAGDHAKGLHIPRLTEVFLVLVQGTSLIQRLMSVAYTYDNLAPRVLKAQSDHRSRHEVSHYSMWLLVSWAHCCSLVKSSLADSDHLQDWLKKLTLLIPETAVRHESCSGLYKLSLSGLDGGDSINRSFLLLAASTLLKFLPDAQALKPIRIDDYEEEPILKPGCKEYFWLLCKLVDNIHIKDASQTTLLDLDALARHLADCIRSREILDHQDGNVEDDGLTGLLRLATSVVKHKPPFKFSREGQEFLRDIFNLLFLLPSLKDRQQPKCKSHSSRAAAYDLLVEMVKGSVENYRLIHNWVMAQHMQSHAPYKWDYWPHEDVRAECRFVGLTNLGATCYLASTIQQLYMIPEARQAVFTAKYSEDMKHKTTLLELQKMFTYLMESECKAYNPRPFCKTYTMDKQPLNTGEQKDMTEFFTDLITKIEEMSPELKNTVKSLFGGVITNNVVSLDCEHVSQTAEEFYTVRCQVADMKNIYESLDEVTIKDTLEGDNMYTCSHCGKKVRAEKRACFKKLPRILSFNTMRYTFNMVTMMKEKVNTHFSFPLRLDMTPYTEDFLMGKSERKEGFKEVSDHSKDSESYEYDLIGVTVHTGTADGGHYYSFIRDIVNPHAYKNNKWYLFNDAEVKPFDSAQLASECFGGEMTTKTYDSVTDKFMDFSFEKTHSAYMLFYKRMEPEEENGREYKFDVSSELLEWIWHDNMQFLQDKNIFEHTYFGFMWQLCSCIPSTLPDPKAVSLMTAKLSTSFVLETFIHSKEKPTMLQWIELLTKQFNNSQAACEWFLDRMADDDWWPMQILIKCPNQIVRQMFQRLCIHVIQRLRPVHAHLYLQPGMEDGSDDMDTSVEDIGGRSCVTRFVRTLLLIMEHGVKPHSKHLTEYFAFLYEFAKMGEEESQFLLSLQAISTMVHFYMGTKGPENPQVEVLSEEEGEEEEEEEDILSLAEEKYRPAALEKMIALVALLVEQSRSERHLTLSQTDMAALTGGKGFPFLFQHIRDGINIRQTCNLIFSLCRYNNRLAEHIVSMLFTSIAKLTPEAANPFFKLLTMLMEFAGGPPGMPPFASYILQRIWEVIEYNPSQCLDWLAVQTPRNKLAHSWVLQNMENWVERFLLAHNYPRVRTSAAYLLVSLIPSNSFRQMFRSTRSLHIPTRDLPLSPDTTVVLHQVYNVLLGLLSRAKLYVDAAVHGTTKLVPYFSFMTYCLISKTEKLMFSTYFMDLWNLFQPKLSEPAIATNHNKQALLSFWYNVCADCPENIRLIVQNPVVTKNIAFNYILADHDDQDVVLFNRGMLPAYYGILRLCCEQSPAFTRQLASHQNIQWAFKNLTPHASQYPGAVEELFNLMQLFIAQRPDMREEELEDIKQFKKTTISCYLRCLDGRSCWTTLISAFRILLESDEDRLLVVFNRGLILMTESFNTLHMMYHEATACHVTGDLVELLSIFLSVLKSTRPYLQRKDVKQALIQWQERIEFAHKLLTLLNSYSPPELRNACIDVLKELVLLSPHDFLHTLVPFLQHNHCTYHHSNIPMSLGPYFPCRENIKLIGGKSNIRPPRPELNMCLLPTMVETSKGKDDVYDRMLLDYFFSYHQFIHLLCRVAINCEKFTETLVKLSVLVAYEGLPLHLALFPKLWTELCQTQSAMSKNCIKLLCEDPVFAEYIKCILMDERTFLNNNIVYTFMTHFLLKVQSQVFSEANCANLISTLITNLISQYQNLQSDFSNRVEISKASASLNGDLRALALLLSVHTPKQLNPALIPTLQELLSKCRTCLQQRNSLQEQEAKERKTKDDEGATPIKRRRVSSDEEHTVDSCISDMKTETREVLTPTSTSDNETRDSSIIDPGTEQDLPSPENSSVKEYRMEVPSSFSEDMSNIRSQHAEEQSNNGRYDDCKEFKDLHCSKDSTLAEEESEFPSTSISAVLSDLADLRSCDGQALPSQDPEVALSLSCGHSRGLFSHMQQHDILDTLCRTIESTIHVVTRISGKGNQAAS
How it was run: (§1)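 The table lists average log2 ratios of fragment over vehicle, from an unpaired t-test on global-median-normalised Spectronaut label-free quantities. Proteins with ≥2 unique peptides were used. Samples were HEK293T lysate (495 µg) treated in triplicate with fragment at 200 µM or vehicle for 3 h, then with Biotin-Ahx-Ub-VS (0.5 µM final) for 1 h, with labelled DUBs NeutrAvidin-enriched and run by diaPASEF LC-MS/MS.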

USP36 = biological target: T1, USP36 (UniProt Q9P275)
T1 sequence (whole entry): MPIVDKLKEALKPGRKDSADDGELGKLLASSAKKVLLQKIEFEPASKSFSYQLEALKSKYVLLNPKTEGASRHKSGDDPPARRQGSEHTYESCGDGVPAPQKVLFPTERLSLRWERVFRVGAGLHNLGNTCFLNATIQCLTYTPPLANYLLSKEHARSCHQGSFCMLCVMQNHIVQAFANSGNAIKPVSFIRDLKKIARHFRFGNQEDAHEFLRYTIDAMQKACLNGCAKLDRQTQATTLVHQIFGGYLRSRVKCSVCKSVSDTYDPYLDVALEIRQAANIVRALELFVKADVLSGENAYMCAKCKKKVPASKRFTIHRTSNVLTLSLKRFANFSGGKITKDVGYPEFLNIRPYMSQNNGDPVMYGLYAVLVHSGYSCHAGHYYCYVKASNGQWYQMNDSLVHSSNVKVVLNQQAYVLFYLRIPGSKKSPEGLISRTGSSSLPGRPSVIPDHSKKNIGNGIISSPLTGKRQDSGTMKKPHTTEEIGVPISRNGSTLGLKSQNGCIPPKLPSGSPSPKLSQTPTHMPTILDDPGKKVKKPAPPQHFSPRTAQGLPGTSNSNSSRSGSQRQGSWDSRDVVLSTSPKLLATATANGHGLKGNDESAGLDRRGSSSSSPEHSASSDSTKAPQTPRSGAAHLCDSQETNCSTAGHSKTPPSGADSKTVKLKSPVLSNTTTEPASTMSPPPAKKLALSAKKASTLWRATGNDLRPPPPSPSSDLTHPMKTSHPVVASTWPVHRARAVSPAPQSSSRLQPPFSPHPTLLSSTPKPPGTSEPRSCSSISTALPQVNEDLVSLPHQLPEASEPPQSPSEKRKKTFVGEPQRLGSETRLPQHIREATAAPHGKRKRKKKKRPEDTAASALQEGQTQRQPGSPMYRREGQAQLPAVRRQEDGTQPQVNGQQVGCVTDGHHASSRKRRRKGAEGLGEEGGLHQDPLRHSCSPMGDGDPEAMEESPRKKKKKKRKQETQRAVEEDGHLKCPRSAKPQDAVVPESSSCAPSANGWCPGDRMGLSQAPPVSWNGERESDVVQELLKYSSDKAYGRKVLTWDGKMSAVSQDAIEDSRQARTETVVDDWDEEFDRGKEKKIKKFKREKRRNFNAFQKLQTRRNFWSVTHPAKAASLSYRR
How it was run: as §1

USP38 = biological target: T2, USP38 (UniProt Q8NB14)
T2 sequence (whole entry): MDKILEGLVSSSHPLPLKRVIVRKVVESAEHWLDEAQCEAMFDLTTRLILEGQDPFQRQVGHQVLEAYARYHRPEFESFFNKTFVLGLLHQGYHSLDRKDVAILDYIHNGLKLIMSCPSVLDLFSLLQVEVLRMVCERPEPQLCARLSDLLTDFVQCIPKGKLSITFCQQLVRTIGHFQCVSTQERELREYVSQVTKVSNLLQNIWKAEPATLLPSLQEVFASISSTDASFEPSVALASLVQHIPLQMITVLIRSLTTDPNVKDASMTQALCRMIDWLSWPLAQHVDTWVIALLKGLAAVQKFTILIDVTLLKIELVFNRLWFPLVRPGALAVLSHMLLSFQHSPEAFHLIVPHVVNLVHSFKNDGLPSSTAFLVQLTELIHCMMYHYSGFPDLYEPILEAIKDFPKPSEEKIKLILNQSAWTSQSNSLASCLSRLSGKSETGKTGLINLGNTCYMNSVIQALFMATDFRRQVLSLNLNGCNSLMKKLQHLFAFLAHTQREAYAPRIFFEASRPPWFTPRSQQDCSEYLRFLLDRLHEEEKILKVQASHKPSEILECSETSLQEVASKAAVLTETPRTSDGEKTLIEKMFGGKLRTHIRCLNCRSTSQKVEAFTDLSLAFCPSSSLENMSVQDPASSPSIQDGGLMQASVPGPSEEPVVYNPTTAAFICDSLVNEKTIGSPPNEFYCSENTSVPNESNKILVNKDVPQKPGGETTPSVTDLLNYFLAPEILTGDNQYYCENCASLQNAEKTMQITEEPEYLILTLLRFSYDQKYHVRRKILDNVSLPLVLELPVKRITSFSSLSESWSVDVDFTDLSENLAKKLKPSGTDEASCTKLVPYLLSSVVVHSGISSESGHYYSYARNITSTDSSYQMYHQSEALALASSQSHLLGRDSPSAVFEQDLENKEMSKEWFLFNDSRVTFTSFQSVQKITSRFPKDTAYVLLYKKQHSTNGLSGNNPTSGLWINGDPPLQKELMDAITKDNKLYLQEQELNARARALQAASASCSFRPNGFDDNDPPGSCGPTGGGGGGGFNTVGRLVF
How it was run: as §1

USP39 = biological target: T3, USP39 (UniProt Q53GS9)
T3 sequence (whole entry): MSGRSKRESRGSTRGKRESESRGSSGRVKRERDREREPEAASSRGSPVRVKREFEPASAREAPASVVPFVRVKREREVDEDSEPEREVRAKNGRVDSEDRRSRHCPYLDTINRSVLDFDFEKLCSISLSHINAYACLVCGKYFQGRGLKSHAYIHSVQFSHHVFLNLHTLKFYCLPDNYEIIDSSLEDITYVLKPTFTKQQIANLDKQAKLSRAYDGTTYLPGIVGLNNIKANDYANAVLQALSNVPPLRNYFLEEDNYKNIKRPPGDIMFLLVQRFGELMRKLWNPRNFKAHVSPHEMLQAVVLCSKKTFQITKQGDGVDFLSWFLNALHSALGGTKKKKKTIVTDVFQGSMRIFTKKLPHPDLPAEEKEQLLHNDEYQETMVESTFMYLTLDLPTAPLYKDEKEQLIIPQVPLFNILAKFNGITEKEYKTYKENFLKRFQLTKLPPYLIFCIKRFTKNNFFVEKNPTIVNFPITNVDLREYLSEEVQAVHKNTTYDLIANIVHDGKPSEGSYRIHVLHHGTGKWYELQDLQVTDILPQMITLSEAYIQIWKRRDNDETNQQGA
How it was run: as §1

USP4 = biological target: T4, USP4 (UniProt Q13107)
T4 sequence (whole entry): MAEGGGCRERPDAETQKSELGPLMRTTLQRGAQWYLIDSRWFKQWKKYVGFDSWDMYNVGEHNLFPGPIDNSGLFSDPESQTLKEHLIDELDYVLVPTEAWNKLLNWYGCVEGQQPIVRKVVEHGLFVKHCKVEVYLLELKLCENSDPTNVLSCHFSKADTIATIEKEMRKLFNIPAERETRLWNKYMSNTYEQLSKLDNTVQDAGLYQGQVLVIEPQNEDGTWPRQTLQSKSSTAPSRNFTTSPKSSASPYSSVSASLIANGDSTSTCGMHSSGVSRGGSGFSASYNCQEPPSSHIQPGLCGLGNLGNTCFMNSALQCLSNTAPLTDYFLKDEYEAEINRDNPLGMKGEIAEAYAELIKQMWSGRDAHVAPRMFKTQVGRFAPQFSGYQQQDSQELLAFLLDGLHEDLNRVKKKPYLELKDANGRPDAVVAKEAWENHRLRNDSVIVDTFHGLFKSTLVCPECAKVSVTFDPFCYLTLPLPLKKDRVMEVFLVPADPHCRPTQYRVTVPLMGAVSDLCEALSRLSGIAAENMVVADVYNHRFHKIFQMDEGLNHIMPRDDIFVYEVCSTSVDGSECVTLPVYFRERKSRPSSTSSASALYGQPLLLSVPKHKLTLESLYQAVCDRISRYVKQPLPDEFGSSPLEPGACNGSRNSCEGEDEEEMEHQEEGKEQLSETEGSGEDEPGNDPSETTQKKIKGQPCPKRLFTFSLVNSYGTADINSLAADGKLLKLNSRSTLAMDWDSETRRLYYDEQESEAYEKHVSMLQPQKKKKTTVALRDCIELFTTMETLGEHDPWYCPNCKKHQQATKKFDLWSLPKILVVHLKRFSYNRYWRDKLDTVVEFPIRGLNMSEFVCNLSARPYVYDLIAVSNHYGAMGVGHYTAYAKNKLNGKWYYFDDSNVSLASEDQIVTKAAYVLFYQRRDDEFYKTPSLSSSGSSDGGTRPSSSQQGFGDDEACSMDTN
How it was run: as §1

Measured: log2 ratio of Biotin-Ahx-Ub-VS probe labelling

Cc1ccc(CN(CCO)C(=O)CCl)cc1
inactive: USP34 0.0432 | USP36 -0.00999 | USP38 -0.303 | USP39 -0.0925 | USP4 -0.21
